Reference: PubChem BioAssay (NCI)
Compounds without any hit were thinned out: in the full panel of roughly 79,000, 15% have a hit. The source made the active and inactive calls. No stated cut-off is given here; in the data, active means growth inhibition above about 70%; inactive means the rest.

Experiments:
[1] = NCI Yeast Anticancer Drug Screen. Data for the rad50 strain (AID 155);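 further: 0% = growth of vehicle-only cultures of the same strain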; conditions: S. cerevisiae rad50 strain growth inhibition, stronger effect = higher value
Method in brief: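 Inhibition values express reduced yeast growth in compound-treated cultures relative to vehicle-treated controls.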

[2] = NCI Yeast Anticancer Drug Screen. Data for the mec2-1 strain (AID 157); conditions: S. cerevisiae mec2-1 strain, stronger effect = higher value
Method in brief: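 Yeast mec2-1 mutant treated with compound. Readout: growth inhibition vs vehicle controls.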

[3] = NCI Yeast Anticancer Drug Screen. Data for the sgs1 mgt1 strain (AID 161);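 further: 0% = growth of cultures given vehicle only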; conditions: S. cerevisiae sgs1 mgt1 strain, stronger effect = higher value
Method in brief: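 Mutant yeast exposed to compound; growth scored against vehicle-only wells.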

[4] = NCI Yeast Anticancer Drug Screen. Data for the cln2 rad14 strain (AID 165);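 further: 0% = growth equal to vehicle treated cultures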; conditions: S. cerevisiae cln2 rad14 strain, stronger effect = higher value
Method in brief: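 cln2 rad14 yeast strain; compound exposure; growth inhibition read vs vehicle controls.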

[5] = NCI Yeast Anticancer Drug Screen. Data for the bub3 strain (AID 167); conditions: S. cerevisiae bub3 mutant strain, stronger effect = higher value
Method in brief: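 Steps: expose the mutant yeast strain to compound; grow alongside vehicle-treated cultures; measure growth; express inhibition against the vehicle cultures.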

[6] = NCI Yeast Anticancer Drug Screen. Data for the mlh1 rad18 strain (AID 175); conditions: S. cerevisiae mlh1 rad18 strain growth inhibition, stronger effect = higher value
Method in brief: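 Yeast w/ defined DNA-repair lesions; compound exposure; growth vs vehicle controls → % inhibition.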

[7] = at 5.0 µM (retest, dose inferred, filed as 0.5)
[8] = at 50.0 µM (retest, dose inferred, filed as 5.0)

Measured: growth inhibition

COC(=O)/C=C(\Cl)C(=O)OC
inactive: [1]; [7] 8% | [2]; [7] 16% | [3]; [7] 5% | [4]; [7] 19% | [5]; [7] 19% | [6]; [7] 7%
active: [1]; [8] 84% | [1]; at 50.0 µM 99.3% | [2]; [8] 99% | [2]; at 50.0 µM 99.7% | [3]; [8] 98% | [3]; at 50.0 µM 99.5% | [4]; [8] 99% | [4]; at 50.0 µM 97.5% | [5]; [8] 97% | [5]; at 50.0 µM 99.5% | [6]; [8] 98% | [6]; at 50.0 µM 99.2%

OC(C/C(CNNc1ccccc1)=N/Nc1ccccc1)(C(F)(F)F)C(F)(F)F
inactive: [1]; [7] 6% | [1]; [8] -9% | [2]; [7] -2% | [3]; [7] -6% | [3]; [8] 5% | [3]; at 50.0 µM 69.2% | [4]; [7] 2% | [4]; at 50.0 µM 55.4% | [5]; [7] -1% | [5]; [8] 59% | [6]; [7] 14%
active: [1]; at 50.0 µM 71.2% | [2]; [8] 76% | [2]; at 50.0 µM 83.8% | [4]; [8] 75% | [5]; at 50.0 µM 74.6% | [6]; [8] 78% | [6]; at 50.0 µM 89%

NC(=S)Nc1ccccc1O
active: [5]; [8] 72% | [5]; at 50.0 µM 80.3%
inactive: [1]; [7] 6% | [1]; [8] 43% | [1]; at 50.0 µM 50.5% | [2]; [7] -10% | [2]; [8] 19% | [2]; at 50.0 µM 50.9% | [3]; [7] 6% | [3]; [8] 15% | [3]; at 50.0 µM 40.9% | [4]; [7] 0% | [4]; [8] 21% | [4]; at 50.0 µM 8.25% | [5]; [7] 17% | [6]; [7] 14% | [6]; [8] 46% | [6]; at 50.0 µM 59.2%

Cc1cc(N(CCOS(C)(=O)=O)CCOS(C)(=O)=O)ccc1C=Nc1cccc(Cl)c1
active: [1]; [8] 80% | [1]; at 50.0 µM 90.3% | [3]; at 50.0 µM 70.8% | [6]; [8] 92% | [6]; at 50.0 µM 96.2%
inactive: [1]; [7] 10% | [2]; [7] 44% | [2]; [8] 56% | [2]; at 50.0 µM 51.5% | [3]; [7] 4% | [3]; [8] 61% | [4]; [7] -3% | [4]; [8] 57% | [4]; at 50.0 µM 13.1% | [5]; [7] 0% | [5]; [8] 15% | [5]; at 50.0 µM 29.7% | [6]; [7] 24%

CSC(=S)OC1CC(n2cnc3c(NC(=O)c4ccccc4)ncnc32)OC1CO[Si](C)(C)C(C)(C)C (stereo not given)
active: [4]; at 50.0 µM 73%
inactive: [1]; [7] 1% | [1]; [8] -1% | [1]; at 50.0 µM 6.5% | [2]; [7] 0% | [2]; [8] 2% | [2]; at 50.0 µM -3.65% | [3]; [7] -1% | [3]; [8] 2% | [3]; at 50.0 µM 10.4% | [4]; [7] -1% | [4]; [8] 6% | [5]; [7] -1% | [5]; [8] -5% | [5]; at 50.0 µM 1.45% | [6]; [7] 0% | [6]; [8] -1% | [6]; at 50.0 µM 16.6%

Clc1ccc(C2SCc3nc4ccccc4n32)c(Cl)c1 (stereo not given)
active: [1]; [8] 96% | [1]; at 50.0 µM 99% | [2]; [8] 97% | [2]; at 50.0 µM 99.1% | [3]; [8] 95% | [3]; at 50.0 µM 99.2% | [4]; [8] 98% | [4]; at 50.0 µM 97.9% | [5]; [8] 96% | [5]; at 50.0 µM 98.7% | [6]; [8] 94% | [6]; at 50.0 µM 71.9%
inactive: [1]; [7] -7% | [2]; [7] -6% | [3]; [7] 4% | [4]; [7] -17% | [5]; [7] 9% | [6]; [7] -10%

O=Cc1nc2c3cccnc3ccc2n1Cc1ccccc1
inactive: [1]; [7] -4% | [1]; [8] 24% | [1]; at 50.0 µM 0.05% | [2]; [7] -17% | [2]; [8] 8% | [2]; at 50.0 µM -18.8% | [3]; [7] -17% | [3]; [8] 15% | [3]; at 50.0 µM 35.4% | [4]; [7] -2% | [4]; [8] 5% | [4]; at 50.0 µM 26.7% | [5]; [7] 0% | [5]; [8] 11% | [5]; at 50.0 µM 57.4% | [6]; [7] 8% | [6]; [8] 34% | [6]; at 50.0 µM 40.9%

CC(c1ccc2cccc(F)c2c1)c1ccccc1C(=O)O (stereo not given)
active: [1]; [8] 99% | [1]; at 50.0 µM 99% | [2]; [8] 98% | [2]; at 50.0 µM 96% | [3]; [8] 96% | [3]; at 50.0 µM 98.2% | [4]; [8] 98% | [4]; at 50.0 µM 97.5% | [5]; [8] 97% | [5]; at 50.0 µM 93.9% | [6]; [8] 99% | [6]; at 50.0 µM 98.2%
inactive: [1]; [7] 3% | [2]; [7] 6% | [3]; [7] -1% | [4]; [7] 1% | [5]; [7] 0% | [6]; [7] 5%

CCCCC/C(=C/C=C/c1ccc(Cl)cc1)CN(C)C
inactive: [1]; [7] 11% | [2]; [7] 8% | [3]; [7] 49% | [4]; [7] 13% | [5]; [7] 6% | [6]; [7] 7%
active: [1]; [8] 97% | [1]; at 50.0 µM 99.5% | [2]; [8] 98% | [2]; at 50.0 µM 99.8% | [3]; [8] 98% | [3]; at 50.0 µM 99.7% | [4]; [8] 97% | [4]; at 50.0 µM 99.5% | [5]; [8] 98% | [5]; at 50.0 µM 99.8% | [6]; [8] 97% | [6]; at 50.0 µM 99.7%

C/C(=N/NC(=S)NCc1ccccc1)c1ncccn1
inactive: [1]; [7] -6% | [2]; [7] 14% | [3]; [7] 2% | [4]; [7] 7% | [5]; [7] -23% | [6]; [7] 3%
active: [1]; [8] 98% | [1]; at 50.0 µM 98.8% | [2]; [8] 98% | [2]; at 50.0 µM 98.9% | [3]; [8] 98% | [3]; at 50.0 µM 99% | [4]; [8] 98% | [4]; at 50.0 µM 97.8% | [5]; [8] 98% | [5]; at 50.0 µM 98.5% | [6]; [8] 98% | [6]; at 50.0 µM 98.9%
